Screening data deposited in PubChem by National Center for Advancing Translational Sciences (NCATS).
Most compounds without a hit are left out; they make up all but 3.6% or so of the library.
GALC G270D act – galactocerebrosidase G270D activity enhancement, cell-based; P54803; 145M-Twi-hGALC-G270D cells (Twitcher mouse brain line with human GALC G270D), HMU-beta-Gal fluorescence, 48 h; Potency, µM (top dose mostly 57.5 µM), most hits filed as activators; 0.1% of 45,000 active; AID 1159614; further: potency means the concentration at half of the fitted maximal effect; 0% is about no effect; nearly all actives have a fitted effect of over 65% in size
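Fluorogenic HMU-b-Gal hydrolysis (0.1 mM final, pH 5.2 citrate-phosphate with 1 mg/mL sodium taurocholate; carbonate stop buffer) measures mutant GALC activity after compound treatment of live 145M-Twi Twitcher brain cells stably carrying human GALC-G270D, with wild-type GALC line alongside; activation sought.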
mTORC1 inh – inhibitors of mTORC1 signaling in Tsc2-/- p53-/- MEF cells; Tsc2-/- p53-/- MEF, phospho-rpS6 immunofluorescence/PI, 24 h; Potency, µM (highest dose often 38.3 µM), inactives show at the highest dose activity change, negative = inhibition, actives largely listed as inhibitors; 0.78% of 44,000 active;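 further: potency means the concentration at half of the fitted maximal effect; plate controls were DMSO for no effect and rapamycin for full effect; nearly all actives have a fitted effect of over 50% in size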
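Read-out: phospho-S6 Alexa-488 intensity over PI intensity per well, scored as % active cells using thresholds from rapamycin (7.5 nM) and DMSO controls. Tsc2-/-, p53-/- MEFs exposed to compound for 24 h; PI cell count recorded as viability.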
NTMT1 inh – inhibitors of human N-terminal methyltransferase NTMT1. Q9BV86. NTMT1 MTase-Glo SAH luminescence, purified enzyme. Potency, µM (series often up to 114 µM), without a hit: top-dose activity change, negative = inhibition, most hits filed as inhibitors. 2.5% of 59,000 active;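 further: potency means the concentration at half of the fitted maximal effect; plate controls were DMSO vehicle for no effect and no enzyme for full effect; nearly all actives have a fitted effect of over 65% in size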
PMP22 txn – PMP22 gene transcription modulation | 2% of 43,000 active | S16 Pmp22-F2sN Schwann cells, FLuc/NLuc coincidence luminescence, 24 h | AID 1508649 | Potency, µM (series often up to 57.5 µM), for the others: at the top dose activity change, negative = inhibition, usual class: inhibitors; active means clear falling dose curves in both reporters; inconclusive means both reporters move, but less clearly or upward; inactive means either reporter flat; the % is the NLuc reporter signal; further: potency means the concentration at half of the fitted maximal effect; on the % scale 0 is the no-effect control and ±100 the full control effect
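Rat S16 Pmp22-F2sN cells, 500-1,000/well in phenol red-free DMEM + 10% FBS, compound-treated 24 h (37C, 5% CO2). Luminescence: FLuc read, Stop&Glo added, NLuc read.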
OvCa metastasis – ovarian cancer metastasis inhibition, 3D TME model; 0.1% of 46,000 active; SKOV3ip1-GFP adhesion/invasion on 3D omental model, fluorescence; Potency, µM (highest dose often 45.8 µM), for the others: at the top dose activity change, negative = inhibition, most hits filed as inhibitors;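 further: potency means the concentration at half of the fitted maximal effect; plate controls were DMSO wells for no effect and tomatine positive control wells for full effect; nearly all actives have a fitted effect of over 65% in size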
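qHTS, 4-pt dose (0.36-46 umol/L); SKOV3ip1-GFP, 1,200 cells/well, no FBS; primary omental fibroblast/mesothelial co-culture 48 h pre-grown; 2 h RT + 16 h 37 C; PBS wash, 4% PFA; GFP count 488/509 nm.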
S16 F2sN tox – S16 Schwann cell cytotoxicity. S16 Pmp22-F2sN Schwann cells viability, CellTiter-Glo, 24 h. Potency, µM (series often up to 57.5 µM), for the others: at the highest dose activity change, negative = cytotoxicity, usual class: cytotoxic. 0.48% of 43,000 active. AID 1508642; further: potency means the concentration at half of the fitted maximal effect; on the % scale 0 is the no-effect control and ±100 the full control effect; nearly all actives have a fitted effect of over 65% in size
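Used to flag compounds lowering reporter output through toxicity, this quantitative HTS measures ATP-based CellTiter-Glo luminescence in S16 Pmp22-F2sN Schwann cells after 24 h compound exposure at 37C.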
Sfp qHTS opt – inhibits purified B. subtilis Sfp PPTase | purified Sfp PPTase enzyme activity, qHTS | shares compounds with NTMT1 inh | Potency, µM (highest dose often 114 µM), inactives show top-dose activity change, negative = inhibition, usual class: inhibitors | 78% of 230 active
HM489 growth – B. subtilis HM489 growth inhibition. AID 540353. 50% of 220 active. shares compounds with NTMT1 inh. B. subtilis HM489 (acpS-) growth, BacTiter-Glo, 5 h. Potency, µM (titrated, usually from 114 µM), for the others: at the highest dose activity change, negative = inhibition, actives largely listed as inhibitors
Sfp gel opt – Sfp PPTase inhibition, gel-based detection | 54% of 220 active | purified Sfp PPTase, gel-based product detection | AID 540355 | Potency, µM (highest dose often 250 µM), without a hit: top-dose activity change, negative = inhibition, most hits filed as inhibitors | shares compounds with NTMT1 inh
Sfp SAR2 – inhibitors of Bacillus subtilis Sfp PPTase, SAR round 2; shares compounds with NTMT1 inh; purified Sfp enzyme, PPTase activity, qHTS; Potency, µM (doses to about 57.1 µM), inactives show top-dose activity change, negative = inhibition, most hits filed as inhibitors; 87% of 230 active
hGST A1-1 inh – inhibits hGST A1-1 in Sfp inhibitor counter-screen. 55 tested, under 10 active. hGST A1-1 enzyme activity counter-screen, qHTS. shares compounds with NTMT1 inh. AID 602391. Potency, µM (top dose mostly 114 µM), for the others: at the highest dose activity change, negative = inhibition, actives largely listed as inhibitors
HSD17B4 counter – HSD17B4 (human) inhibition, HPGD counter-screen. shares compounds with NTMT1 inh. purified HSD17B4, estradiol/NAD+, NADH fluorescence. Potency, µM (doses to about 57.1 µM), without a hit: at the highest dose activity change, negative = inhibition, actives largely listed as inhibitors. 10% of 230 active. AID 743187
Target sequence (P51659 whole entry, looked up): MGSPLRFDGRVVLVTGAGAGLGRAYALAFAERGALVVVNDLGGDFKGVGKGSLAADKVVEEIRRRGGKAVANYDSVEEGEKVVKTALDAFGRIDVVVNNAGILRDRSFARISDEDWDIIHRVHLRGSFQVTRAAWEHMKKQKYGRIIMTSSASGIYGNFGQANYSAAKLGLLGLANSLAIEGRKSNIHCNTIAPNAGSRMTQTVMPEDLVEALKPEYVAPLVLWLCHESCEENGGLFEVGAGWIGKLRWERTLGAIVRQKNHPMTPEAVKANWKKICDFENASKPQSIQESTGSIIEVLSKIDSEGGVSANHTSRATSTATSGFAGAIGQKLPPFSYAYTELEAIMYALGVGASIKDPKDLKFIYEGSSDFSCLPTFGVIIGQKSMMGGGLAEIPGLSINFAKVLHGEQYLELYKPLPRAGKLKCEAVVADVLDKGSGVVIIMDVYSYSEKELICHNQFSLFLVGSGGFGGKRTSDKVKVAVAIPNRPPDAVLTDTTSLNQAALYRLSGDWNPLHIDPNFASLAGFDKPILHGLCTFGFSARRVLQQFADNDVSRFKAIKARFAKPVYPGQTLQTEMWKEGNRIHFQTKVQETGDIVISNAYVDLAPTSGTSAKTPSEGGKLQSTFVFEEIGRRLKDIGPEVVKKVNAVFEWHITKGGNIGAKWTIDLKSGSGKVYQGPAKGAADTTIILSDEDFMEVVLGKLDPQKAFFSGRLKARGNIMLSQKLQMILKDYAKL
ALDH1A1 counter – inhibits human ALDH1A1, off-target for HPGD inhibitors. shares compounds with NTMT1 inh. recombinant ALDH1A1, NADH fluorescence, propionaldehyde/NAD+. Potency, µM (series often up to 57.1 µM), for the others: at the top dose activity change, negative = inhibition, actives largely listed as inhibitors. 93% of 230 active. AID 743195
NNMT inh – blocks human NNMT methyltransferase; shares compounds with NTMT1 inh; NNMT MTase-Glo luminescence, SAH detection; Potency, µM (doses to about 57.1 µM), inactives show top-dose activity, negative = inhibition, usual class: inhibitors; 10% of 120 active; AID 1645878
* marks the source's active call; other numbers are inactive results; i = inactive; ? = inconclusive; . = not tested or not shown; [ ] = dose if it differs, or a comment. Unless noted, the call rests on the fitted dose curve; in most records, active means well fitted curve in the direction sought with a large enough effect; inconclusive means small, poorly fitted or top-dose-only effect, or another doubt; inactive means no such curve, though single readings can be large; an effect the other way counts as inactive or inconclusive.

SMILES	GALC G270D act	mTORC1 inh	NTMT1 inh	PMP22 txn	OvCa metastasis	S16 F2sN tox	Sfp qHTS opt	Sfp SAR2	HSD17B4 counter	ALDH1A1 counter	others
CCCNC(=O)CSc1c2c(nc3ccc(Cl)cc13)CCCC2	i	?	-18%	?	-13%	16%	.	.	.	.
FC(F)(F)c1cccc(N2CCN(C(=S)Nc3ccc4ccccc4n3)CC2)c1	.	.	.	.	.	.	5.9µM*	10µM*	-23%	6.8µM*	HM489 growth=?;Sfp gel opt=0.32µM*
Cc1ccnc(NC(=S)N2CCN(c3ccc(Cl)c(Cl)c3)CC2)c1	.	.	?	.	.	.	1.2µM*	0.73µM*	-10%	2.4µM*	HM489 growth=2.6µM*;Sfp gel opt=-63%
COc1ccc(OC)c(NC(=O)Cn2ccn(-c3ccc(OC)c(OC)c3)c(=O)c2=O)c1	i	7%	-8%	-22%	7%	2%	.	.	.	.
Cn1cc(C(=O)N2CCN(c3cccc(C(F)(F)F)c3)CC2)c2c3ccccc3n(C)c2c1=O	i	?	8%	?	i	-14%	.	.	.	.
Cc1oc2ncnc(N3CCOCC3)c2c1C(=O)N(Cc1ccccc1)C(C)C	i	4%	?	2%	i	2%	.	.	.	.
O=c1c2oc3ccccc3c2n(Cc2cccc(Cl)c2)c(=O)n1Cc1ccco1	i	2%	8%	-17%	0%	-4%	.	.	.	.
CC(=O)N1CCN(C(=S)Nc2cc(C)ccn2)CC1	.	.	?	.	.	.	33µM*	6.5µM*	-9%	12µM*	HM489 growth=?;Sfp gel opt=13µM*
Nc1c(C(=O)Nc2ccccc2F)sc2nc3c(cc12)CCCCCC3	i	?	7%	?	i	?	.	.	.	.
